SMARCA2 activ: increases SMARCA2 function in MMTV reporter cells | activation, % at 9.1 µM | AID 652017 | MG213 cells, MMTV-luciferase reporter, dexamethasone, overnight | 370,000 tested, 1% active; in the data active = activation above about 7.8%;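 also: 0% = vehicle wells and 100% = reference activator wells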
DAX1 inh-1: inhibitors of human orphan nuclear receptor DAX1 (NR0B1). HEK293 Gal4-DAX1 luciferase reporter, luminescence. P51843. 340,000 tested, 0.99% active. AID 504766. inhibition, % at 6.75 µM;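 active = inhibition above the mean over all tested compounds plus 3 SD, cut at about 4.2% in these data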;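 also: 0% = DAX1-transfected cells with DMSO and 100% = empty-vector control cells with DMSO; inhibition shows as a rise in luminescence from relieved DAX1 repression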
Target sequence (P51843 207-470 limits assumed): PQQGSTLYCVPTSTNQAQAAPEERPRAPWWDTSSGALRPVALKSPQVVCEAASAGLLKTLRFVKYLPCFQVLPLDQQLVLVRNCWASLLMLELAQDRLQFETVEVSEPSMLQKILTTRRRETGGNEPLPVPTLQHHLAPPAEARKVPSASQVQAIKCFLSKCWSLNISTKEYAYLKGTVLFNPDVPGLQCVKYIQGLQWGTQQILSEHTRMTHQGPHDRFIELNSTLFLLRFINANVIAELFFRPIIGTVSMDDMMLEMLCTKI
DAX1 inh-2: inhibitors of DAX1 repression of SF-1 activated StAR promoter; HEK293T StAR-luciferase reporter, SF-1/DAX-1 repression relief; inhibition, % at 6.8 µM; 370,000 tested, 1.1% active; AID 652010;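 active = inhibition above the mean over all tested compounds plus 3 SD, cut at about 3.6% in these data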;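 also: 0% = DAX-1 cells with DMSO and 100% = cells lacking DAX-1 with DMSO; higher inhibition means more luminescence from relief of DAX-1 repression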
ssDAF12 agonist: S. stercoralis DAF-12 activation, primary screen. HEK293 ssDAF-12/GRIP1 lit1-tk-luc reporter, luminescence; % of 3 µM dafachronic acid response. activation, % at 6.8 µM. 370,000 tested, 1% active. AID 652126;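 active = activation above the mean over all tested compounds plus 3 SD, cut at about 0.9% in these data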;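 also: 0% = DMSO-only wells and 100% = 3 µM delta7-dafachronic acid wells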
hgDAF12 agonist: activates the H. glycines DAF-12 receptor ligand-binding domain; activation, % at 6.8 µM; 370,000 tested, 1.8% active; HEK293 GAL4-hgDAF12 UAS-luciferase reporter, agonist luminescence; normalized to butyrate control; AID 687014;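 active = activation above a cutoff set at the mean of all screened compounds plus 3 SD, cut at about 10% in these data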;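 also: 0% = DMSO wells and 100% = sodium butyrate wells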
hcDAF-12 act: activators of H. contortus DAF-12 nuclear receptor; 370,000 tested, 1.4% active; activation, % at 6.8 µM; HEK293 hcDAF-12 lit1-tk-luc reporter, luminescence; 0% DMSO, 100% Δ7-dafachronic acid;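 active = activation above the mean of all tested compounds plus 3 SD, cut at about 5.5% in these data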;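 also: 100% = response to 3 µM Δ7-dafachronic acid high control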
* = called active by the depositor; nt = no result shown. Sampled rows, rich in hits. Any-hit rate of the full collection: about 4.8%.

SMILES	SMARCA2 activ	DAX1 inh-1	DAX1 inh-2	ssDAF12 agonist	hgDAF12 agonist	hcDAF-12 act
O=C(NCc1ccco1)c1cnccn1	-1	0	0	-1	-2	1
Cc1cc(NC(=O)COc2ccccc2C(N)=O)no1	5	4.8*	3	0	7	1
Cn1cc(C(=O)N/N=C/C(Br)=C\c2ccccc2)ccc1=O	2	-1	-1	-1	0	1
Cc1ccc(-n2nc(C)c3c(C)cc(=O)[nH]c32)cc1	-1	1	1	3.5*	4	4
CCCCN(C(=O)c1ccc(S(=O)(=O)N(C)C)cc1)c1nc2ccccc2s1	-1	0	0	-1	0	0
Cc1[nH]c2ccccc2c(=O)c1C(=O)/C=C/c1ccccc1	-7	-6	-4	-2	1	-4
Nn1cnc2c([nH]c3ccccc32)c1=O	-1	0	-1	1	0	4
Cc1cc(OCCN2CCOCC2)ccc1Cl	4	2	0	0	12*	5
Cc1nc(SCCc2ccccc2)[nH]c(=O)c1C	nt	0	nt	nt	nt	nt
Cc1c(C#N)c(O)n(CCO)c(=O)c1N=Nc1ccc(S(N)(=O)=O)cc1	-5	0	-1	-2	-2	-1
Nc1ccc2oc3ccccc3c2c1	2	1	1	0	10	6.1*
c1ccc(Cn2c3ccccc3c3nnc(SCCN4CCCCC4)nc32)cc1	7.9*	nt	0	-1	5	0
CCc1nc2sc3c(c2c(=O)n1CCO)CCC3	4	4	0	-1	-1	-2
CC1CCCCC12NC(=O)N(CC(=O)NCc1cccs1)C2=O (centres undefined)	0	0	1	-2	-1	-1
Oc1[nH]c2ccccc2c1N=Nc1ccccc1Cl	1	3	2	2.5*	7	4
Fc1cccc(Cc2c(-c3ccccc3)nc3c4ccccc4ccn23)c1	2	nt	1	1.4*	5	4
Cc1cccc(C)c1NC(=S)/C(=C(\[O-])c1cccs1)[n+]1ccccc1	-2	0	-1	0	2	5.8*
COc1cc([N+](=O)[O-])c2nc(C(=O)O)ccc2c1	-1	2	-3	-1	0	-2
Cc1cc(N2CCCCC2C)nc(-c2ccccc2O)n1 (centres undefined)	2	4.4*	0	-1	2	0
COC(=O)c1sc(S(=O)(=O)NCc2cccs2)c(C(=O)OC)c1C	-3	0	-1	-2	-1	-2
O=C(Nc1ccc(Cl)cc1)c1cccs1	0	0	0	-1	12*	0
O=C(Nc1ccccc1)N1CCC(c2ccccc2)C1 (centres undefined)	7.8*	1	1	0	8	1
Cc1c(C(=O)O)cc(C(C)(C)C)n1CCSCCO	-1	6.8*	0	-1	1	-1
Cc1onc(-c2ccccc2)c1C(=O)N1CCCc2ccccc21	-4	-1	1	1.0*	1	0
COc1ccc(/C=N/NC(=O)c2cccc(OC(F)(F)C(F)F)c2)c(OC)c1OC	-4	1	1	-1	4	1
SMILES	SMARCA2 activ	DAX1 inh-1	DAX1 inh-2	ssDAF12 agonist	hgDAF12 agonist	hcDAF-12 act
Cn1c(=O)[nH]c(=O)c2c1nc(Br)n2C/C=N/Nc1ccccc1	3	1	3.7*	0	-2	0
O=C(CSc1nnc(SCc2ccc(Cl)cc2)s1)N/N=C/c1c[nH]c2ccccc12	-2	3	0	1	-3	5.6*
O=C(c1ccco1)N1CCN(C2CN(C3CCCCC3)S(=O)(=O)C2)CC1 (centres undefined)	-6	nt	3.9*	-1	-1	0
O=[N+]([O-])c1ccc2nc(C(O)C(O)c3nc4ccc([N+](=O)[O-])cc4[nH]3)[nH]c2c1 (centres undefined)	-3	2	0	1.0*	5	2
O=C(NC1CCN(C(=S)Nc2ccc(Cl)cc2)CC1)c1ccco1	-1	-1	-1	-1	-1	-1
CCC(=O)Nc1nnc(CCc2ccccc2)s1	0	0	0	-2	0	0
CC(C)CC1C(=O)N(Cc2cn(CCC3OCCCO3)nn2)CCS(=O)(=O)N1Cc1ccc(-c2ccc(Cl)nc2)cc1 (centres undefined)	4	5.1*	-2	-1	1	-1
NC(=O)CSc1nnc(-c2cccs2)n1Cc1ccco1	-8	5.5*	0	-2	-1	-1
CCOC(=O)c1oc2ccc(CNC3CCCCC3)c(Cl)c2c1C	1	0	1	-1	1	-1
CCOC(=O)C1C(=O)CC(=O)CC1CC(C)SCC (centres undefined)	-3	-1	0	-1	1	-1
Cc1ccc(C(=O)Nc2ccccc2C(=O)NC(Cc2c[nH]c3ccccc23)C(=O)O)cc1 (centres undefined)	0	0	0	0	4	1
C/C(=N\NC(=O)c1cc2c(s1)CCC(C)C2)c1ccncc1 (centres undefined)	0	-1	0	-2	2	-2
Cc1ccc(S(=O)(=O)N2CCN(CC(=O)NCC3(N4CCOCC4)CCCCC3)CC2)cc1	-2	-1	1	-1	0	2
CCn1c(CNC(=O)c2ccc(Cl)cc2)nnc1SCC(=O)N1CCOCC1	0	1	4.5*	-1	0	0
CC(C)C1NC(=S)N(C2CCCCC2)C1=O (centres undefined)	-2	0	0	1.2*	2	-1
N=c1c(C(=O)NCC2CCCO2)cc2c(=O)n3ccccc3nc2n1Cc1cccnc1 (centres undefined)	-4	0	1	-1	0	1
O=C(NC(=S)NNC(=O)[C@H]1C[C@@H]1c1ccccc1)c1cccc(F)c1	-2	-1	1	1.4*	0	1
O=C(O)CCc1ccc(-c2cccs2)n1NC(=O)c1cccs1	-3	4.5*	0	-1	-4	-1
O=C(CC1SC(=Nc2ccccc2)N(CCc2ccccn2)C1=O)Nc1ccc(F)cc1 (centres undefined)	-3	-2	-1	-1	2	6.2*
CCOc1ccc(C(=O)NC2CCCCCCC2)cc1	4	2	3	1	12*	6.1*
COC(=O)C(/C=N/O)NC(=O)c1ccccc1 (centres undefined)	0	0	1	-1	0	5.9*

High-throughput results from PubChem.
